The nature of test [1]: Human pregnane X receptor (PXR) small molecule agonists, qHTS cell viability counter screen (AID 1346977). Further: nearly all actives have a fitted effect of over 50% in size. Further: potency means the concentration at half of the fitted maximal effect. In a few lines:
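Cytotoxicity counter screen run in the same wells as the PXR luciferase assay, using PXR-Luc HepG2 cells in charcoal-stripped serum medium. Viability: CellTiter-Fluor fluorescence after 24hr compound treatment.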
(In qHTS, concentration-response curves come from the screen itself.)

Test [2] in a line: Caspase-3/7 induction in HepG2 cells by small molecules, qHTS assay (AID 1346978). Further: nearly all actives have a fitted effect of over 15% in size. In outline: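 Caspase-3/7 induction was measured by Caspase-Glo 3/7 luminescence (30 min, room temperature) after a 17 hr compound exposure of wild-type HepG2 cells seeded at 2,000 per well and pre-incubated 5 hr.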
Test [3] is described as follows: Caspase-3/7 induction in CHO-K1 cells by small molecules, qHTS cell viability counter screen (AID 1346979). Further: nearly all actives have a fitted effect of over 35% in size. Further: potency means the concentration at half of the fitted maximal effect. In outline:
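Cytotoxicity counter screen run in parallel with the caspase-3/7 assay: CHO-K1 cells, 16hr compound treatment at 37C, then CellTiter-Fluor for 1hr before fluorescence reading.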

Test [4] is described as follows: Caspase-3/7 induction in HepG2 cells by small molecules, qHTS cell viability counter screen (AID 1346981). Further: series mostly up to about 92 µM; nearly all actives have a fitted effect of over 30% in size. In a few lines:
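In this quantitative HTS counter screen, compounds delivered in DMSO were left on unmodified HepG2 cells for 16 hr at 37 C. Viability was then determined fluorometrically with CellTiter-Fluor, in parallel with caspase-3/7 induction in the same wells.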

In test [5] the target is Nuclear receptor subfamily 1 group I member 2 (Homo sapiens) (UniProt O75469). The test can be described thus: Human pregnane X receptor (PXR) small molecule agonists, qHTS assay (AID 1346982). Further: nearly all actives have a fitted effect of over 35% in size. Further: potency means the concentration at half of the fitted maximal effect. In a few lines:
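Reporter HepG2 cells expressing PXR-Luc are cultured in charcoal-stripped FBS (5%), treated with compounds for 24 hr at 37 C, and assayed by ONE-Glo luminescence after 30 min at room temperature.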

For test [6], the target named is Acetylcholinesterase (Homo sapiens) (UniProt P22303). In words: Acetylcholinesterase (AChE) small molecule antagonists: colormetric cell-based qHTS assay (AID 1347395; calls by dose curve; further: nearly all actives have a fitted effect of over 30% in size). In a few lines:
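Cells (SH-SY5Y, 2,000 per well) are seeded and left overnight at 37 C. Compound is added for 30 min, then DTNB and acetylthiocholine for a further 90 min at 37 C before absorbance-based thiocholine detection.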

Test [7] shares this target. In words: Acetylcholinesterase (AChE) small molecule antagonists: enzyme-based qHTS assay (AID 1347397; calls by dose curve; further: nearly all actives have a fitted effect of over 55% in size). The note with it: Potency: AChE enzyme activity inhibition. In outline: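 First, recombinant human AChE (50 mU/mL as dispensed) received test compound or DMSO. Second, plates stood 30 min at room temperature. Third, DTNB and acetylthiocholine were added, followed by 10 min at room temperature and colorimetric detection.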

Test [8] shares this target. In words: Acetylcholinesterase (AChE) small molecule antagonists: fluorescence cell-based qHTS assay (AID 1347398; calls by dose curve; further: nearly all actives have a fitted effect of over 50% in size; further: potency means the concentration at half of the fitted maximal effect). The note with it: Potency: AChE activity. In a few lines:
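Homogeneous quantitative HTS format. SH-SY5Y cells seeded at 2,000 per well settle overnight at 37 C. Compound pretreatment runs 30 min (37 C, 5% CO2); substrate/probe mix then reacts 40 min at RT before reading 490/520 nm.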

Test [9] has the same target. The test can be described thus: Acetylcholinesterase (AChE) small molecule antagonists: enzyme-based qHTS assay with human liver microsomes (AID 1347399; calls by dose curve; further: nearly all actives have a fitted effect of over 60% in size). The conditions noted are these: Potency: qHTS inhibition. In outline: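 Recombinant human AChE (50 mU/mL in the enzyme mix) and human liver microsomes (0.25 mg/mL final) were preincubated with compound and NADPH (0.25 mg/mL final) for 30 min at 37 C. Acetylthiocholine/DTNB was then added; thiocholine was read colorimetrically after 10 min at room temperature.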

Test [10] concerns the target Cytochrome P450 2D6 (Homo sapiens) (UniProt P10635). In words: Cytochrome P450 Family 2 Subfamily D Member 6 (CYP2D6) small molecule antagonists: luciferase reporter qHTS assay (AID 1671196). Further: nearly all actives have a fitted effect of over 50% in size. Further: potency means the concentration at half of the fitted maximal effect. In outline: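 Test chemicals meet CYP2D6 plus proluciferin substrate (10 min, RT); NADPH regenerating solution then drives turnover for 1 h. Detection reagent halts the reaction; luminescence measured after 20 min.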
On the technique in general: Reporter assays use an easily measured gene product as a stand-in for the process of interest.

Test [11] deals with Cytochrome P450 2C19 (Homo sapiens) (UniProt P33261). In words: Cytochrome P450 Family 2 Subfamily C Member 19 (CYP2C19) small molecule antagonists: luciferase reporter qHTS assay (AID 1671197). Further: nearly all actives have a fitted effect of over 65% in size. Further: potency means the concentration at half of the fitted maximal effect. In outline:
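Relative luminescence units recorded 20 min after the detection reagent stopped a 1 h, 37C CYP2C19 reaction on proluciferin substrate, which was started by NADPH regeneration following 10 min room-temperature compound preincubation; ketoconazole positive control.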

Test [12] deals with Cytochrome P450 2C9 (Homo sapiens) (UniProt P11712). In words: Cytochrome P450 Family 2 Subfamily C Member 9 (CYP2C9) small molecule antagonists: luciferase reporter qHTS assay (AID 1671198). Further: nearly all actives have a fitted effect of over 50% in size. Further: potency means the concentration at half of the fitted maximal effect. In outline:
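Enzyme-substrate mix preincubated with compound 10 min at room temperature; reaction started with NADPH regeneration solution, 1 h 37C. Luminescent luciferin product read after 20 min detection reagent.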

Test [13] has as its target Cytochrome P450 1A2 (Homo sapiens) (UniProt P05177). The test can be described thus: Cytochrome P450 Family 1 Subfamily A Member 2 (CYP1A2) small molecule antagonists: luciferase reporter qHTS assay (AID 1671199). Further: nearly all actives have a fitted effect of over 50% in size. Further: potency means the concentration at half of the fitted maximal effect. In outline:
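Steps: enzyme-substrate mix dispensed; test compounds and furafylline control pinned in; 10 min room temperature; NADPH regeneration solution added, 1 h; reaction stopped with luciferin detection reagent; luminescence read after 20 min.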

For test [14], the target named is Voltage-gated inwardly rectifying potassium channel KCNH2 (Homo sapiens) (UniProt Q12809). The test can be described thus: Human Ether-a-go-go-Related Gene (hERG) channel small molecule antagonists: fluorescence cell-based qHTS assay (AID 1671200). Further: nearly all actives have a fitted effect of over 50% in size. Further: potency means the concentration at half of the fitted maximal effect. In outline:
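Fluorescence at 540 nm emission (480 nm excitation) was recorded kinetically for 2 min at 1-second intervals once the thallium-containing stimulus reached cells previously loaded with FluxOR II dye.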
(In general: Block of hERG is tested as a sign of cardiac risk.)

A short description of test [15]: Caspase-3/7 induction in CHO-K1 cells by small molecules, qHTS assay (AID 1346980). Further: nearly all actives have a fitted effect of over 15% in size. In outline: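 Luminescent Caspase-Glo 3/7 read (30min, room temperature) quantified apoptosis induction. Cells were wild-type CHO-K1, treated with compound for 17hr at 37 C and 5% CO2.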
Test [16] deals with Cytochrome P450 3A4 (Homo sapiens) (UniProt P08684). The test can be described thus: Cytochrome P450 Family 3 Subfamily A Member 4 (CYP3A4) small molecule antagonists: luciferase reporter qHTS assay (AID 1671201). In outline: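 qHTS, 1536-well. CYP3A4 + proluciferin substrate, cpd 10 min RT → NADPH regen 1 h RT → detection reagent 20 min → luminescence (RLU). Ketoconazole positive control.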
Sequence of Cytochrome P450 3A4 (Homo sapiens) (P08684 whole entry, looked up): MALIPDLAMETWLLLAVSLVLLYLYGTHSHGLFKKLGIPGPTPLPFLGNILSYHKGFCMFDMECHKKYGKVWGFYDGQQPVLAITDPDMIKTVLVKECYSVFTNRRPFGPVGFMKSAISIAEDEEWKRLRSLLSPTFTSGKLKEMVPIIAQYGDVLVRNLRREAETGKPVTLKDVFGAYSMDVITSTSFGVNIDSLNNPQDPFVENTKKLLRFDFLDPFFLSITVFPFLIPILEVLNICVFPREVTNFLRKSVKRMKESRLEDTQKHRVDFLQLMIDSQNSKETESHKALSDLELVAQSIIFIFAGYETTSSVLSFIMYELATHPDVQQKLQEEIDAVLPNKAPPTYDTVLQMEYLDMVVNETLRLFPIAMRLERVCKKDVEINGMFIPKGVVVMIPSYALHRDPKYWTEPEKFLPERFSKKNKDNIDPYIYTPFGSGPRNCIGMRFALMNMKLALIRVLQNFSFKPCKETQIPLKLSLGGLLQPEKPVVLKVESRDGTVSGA

SMILES strings stand for the structures. A number with no mark means an inactive call. Results filed as inconclusive are left out. Activity calls are given as the source filed them. Unless noted, the call rests on the fitted dose curve; in most records, active means well fitted curve in the direction sought with a large enough effect in the repeat runs; inconclusive means weak or mixed curves; inactive means no such curve, though single readings can be large; an effect the other way counts as inactive or inconclusive.

Sequence of Cytochrome P450 2D6 (Homo sapiens) (P10635 whole entry, looked up): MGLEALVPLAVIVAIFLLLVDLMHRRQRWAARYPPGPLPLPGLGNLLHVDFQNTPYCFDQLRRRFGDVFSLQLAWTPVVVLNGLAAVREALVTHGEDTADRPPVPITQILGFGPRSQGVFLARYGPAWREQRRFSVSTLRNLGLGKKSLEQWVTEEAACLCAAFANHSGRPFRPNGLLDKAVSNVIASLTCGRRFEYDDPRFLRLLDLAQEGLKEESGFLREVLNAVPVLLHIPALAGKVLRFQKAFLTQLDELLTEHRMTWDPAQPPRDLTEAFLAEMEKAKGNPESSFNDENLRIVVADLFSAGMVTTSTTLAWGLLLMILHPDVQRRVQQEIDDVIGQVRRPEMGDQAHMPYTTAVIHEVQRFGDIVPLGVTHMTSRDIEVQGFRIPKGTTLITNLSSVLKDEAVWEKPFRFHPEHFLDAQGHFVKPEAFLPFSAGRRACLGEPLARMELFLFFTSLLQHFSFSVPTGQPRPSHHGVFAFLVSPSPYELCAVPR
Sequence of Cytochrome P450 2C9 (Homo sapiens) (P11712 whole entry, looked up): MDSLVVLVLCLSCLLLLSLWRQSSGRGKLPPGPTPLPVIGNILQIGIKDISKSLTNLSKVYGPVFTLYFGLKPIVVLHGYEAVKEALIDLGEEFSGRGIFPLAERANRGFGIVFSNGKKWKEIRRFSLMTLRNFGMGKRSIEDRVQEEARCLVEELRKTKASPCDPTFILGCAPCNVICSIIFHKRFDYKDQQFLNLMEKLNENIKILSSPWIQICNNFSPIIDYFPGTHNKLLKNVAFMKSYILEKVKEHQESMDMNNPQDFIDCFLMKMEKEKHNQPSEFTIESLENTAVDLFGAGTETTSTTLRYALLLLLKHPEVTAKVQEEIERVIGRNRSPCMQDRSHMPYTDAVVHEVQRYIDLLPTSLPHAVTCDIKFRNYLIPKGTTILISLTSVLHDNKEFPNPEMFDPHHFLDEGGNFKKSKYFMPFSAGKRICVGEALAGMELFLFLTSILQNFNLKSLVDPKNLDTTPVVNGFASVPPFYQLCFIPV
Sequence of Cytochrome P450 1A2 (Homo sapiens) (P05177 whole entry, looked up): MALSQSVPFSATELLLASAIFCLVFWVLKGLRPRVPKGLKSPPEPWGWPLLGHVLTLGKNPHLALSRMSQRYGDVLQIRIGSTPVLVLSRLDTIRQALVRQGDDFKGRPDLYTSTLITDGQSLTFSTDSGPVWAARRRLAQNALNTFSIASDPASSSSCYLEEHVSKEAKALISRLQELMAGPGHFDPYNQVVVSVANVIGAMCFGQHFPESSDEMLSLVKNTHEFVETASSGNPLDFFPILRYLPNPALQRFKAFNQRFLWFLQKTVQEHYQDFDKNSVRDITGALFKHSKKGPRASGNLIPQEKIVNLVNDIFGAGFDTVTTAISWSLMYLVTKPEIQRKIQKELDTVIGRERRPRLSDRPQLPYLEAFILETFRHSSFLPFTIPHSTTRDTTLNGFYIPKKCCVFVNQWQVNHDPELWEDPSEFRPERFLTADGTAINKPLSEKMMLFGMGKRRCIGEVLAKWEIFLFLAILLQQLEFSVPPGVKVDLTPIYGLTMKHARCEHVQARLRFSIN
Sequence of Acetylcholinesterase (Homo sapiens) (P22303 whole entry, looked up): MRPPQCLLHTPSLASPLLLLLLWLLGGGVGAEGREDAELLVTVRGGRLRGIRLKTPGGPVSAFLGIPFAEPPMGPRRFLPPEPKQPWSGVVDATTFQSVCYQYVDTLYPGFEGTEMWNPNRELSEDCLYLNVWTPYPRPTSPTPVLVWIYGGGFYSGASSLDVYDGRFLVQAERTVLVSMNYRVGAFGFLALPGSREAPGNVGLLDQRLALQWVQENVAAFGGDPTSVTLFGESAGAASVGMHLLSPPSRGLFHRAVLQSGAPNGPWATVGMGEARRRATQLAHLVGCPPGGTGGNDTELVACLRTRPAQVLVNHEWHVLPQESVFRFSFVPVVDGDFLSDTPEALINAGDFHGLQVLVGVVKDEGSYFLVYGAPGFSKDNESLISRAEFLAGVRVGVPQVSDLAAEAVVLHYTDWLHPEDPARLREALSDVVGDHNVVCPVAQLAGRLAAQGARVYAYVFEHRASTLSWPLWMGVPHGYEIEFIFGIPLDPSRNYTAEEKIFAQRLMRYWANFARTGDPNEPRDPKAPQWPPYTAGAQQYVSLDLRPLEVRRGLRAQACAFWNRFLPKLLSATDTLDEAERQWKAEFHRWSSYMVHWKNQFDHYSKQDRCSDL
Sequence of Voltage-gated inwardly rectifying potassium channel KCNH2 (Homo sapiens) (Q12809 whole entry, looked up): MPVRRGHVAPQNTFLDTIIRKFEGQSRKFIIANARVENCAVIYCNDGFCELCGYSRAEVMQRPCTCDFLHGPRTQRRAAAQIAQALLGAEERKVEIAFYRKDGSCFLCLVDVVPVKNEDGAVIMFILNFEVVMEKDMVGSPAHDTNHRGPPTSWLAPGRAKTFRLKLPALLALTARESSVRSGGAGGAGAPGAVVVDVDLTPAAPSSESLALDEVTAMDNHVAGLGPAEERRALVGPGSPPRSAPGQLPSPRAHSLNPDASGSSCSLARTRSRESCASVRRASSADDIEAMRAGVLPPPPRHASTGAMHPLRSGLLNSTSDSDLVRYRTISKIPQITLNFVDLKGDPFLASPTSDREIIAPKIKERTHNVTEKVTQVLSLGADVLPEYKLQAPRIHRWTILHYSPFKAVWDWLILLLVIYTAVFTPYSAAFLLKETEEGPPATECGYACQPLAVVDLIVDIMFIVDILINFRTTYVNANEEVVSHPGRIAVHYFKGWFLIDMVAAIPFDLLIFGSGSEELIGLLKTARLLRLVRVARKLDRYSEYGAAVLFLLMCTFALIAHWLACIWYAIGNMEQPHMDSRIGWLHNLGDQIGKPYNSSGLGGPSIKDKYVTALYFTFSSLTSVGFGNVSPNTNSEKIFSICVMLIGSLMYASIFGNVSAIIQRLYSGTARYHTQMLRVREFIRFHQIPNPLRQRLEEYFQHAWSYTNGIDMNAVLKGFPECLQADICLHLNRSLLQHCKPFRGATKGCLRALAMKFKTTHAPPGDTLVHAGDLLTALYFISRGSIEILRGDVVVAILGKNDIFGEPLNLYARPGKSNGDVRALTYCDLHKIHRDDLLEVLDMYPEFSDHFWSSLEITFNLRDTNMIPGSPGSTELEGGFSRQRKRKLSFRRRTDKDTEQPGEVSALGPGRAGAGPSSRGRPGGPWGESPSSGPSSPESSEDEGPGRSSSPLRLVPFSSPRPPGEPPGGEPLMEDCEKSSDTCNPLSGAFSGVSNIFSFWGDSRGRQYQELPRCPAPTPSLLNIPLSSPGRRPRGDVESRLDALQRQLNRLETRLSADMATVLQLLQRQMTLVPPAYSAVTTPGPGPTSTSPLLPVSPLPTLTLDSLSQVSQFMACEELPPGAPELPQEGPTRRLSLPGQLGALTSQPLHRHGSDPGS
Sequence of Nuclear receptor subfamily 1 group I member 2 (Homo sapiens) (O75469 whole entry, looked up): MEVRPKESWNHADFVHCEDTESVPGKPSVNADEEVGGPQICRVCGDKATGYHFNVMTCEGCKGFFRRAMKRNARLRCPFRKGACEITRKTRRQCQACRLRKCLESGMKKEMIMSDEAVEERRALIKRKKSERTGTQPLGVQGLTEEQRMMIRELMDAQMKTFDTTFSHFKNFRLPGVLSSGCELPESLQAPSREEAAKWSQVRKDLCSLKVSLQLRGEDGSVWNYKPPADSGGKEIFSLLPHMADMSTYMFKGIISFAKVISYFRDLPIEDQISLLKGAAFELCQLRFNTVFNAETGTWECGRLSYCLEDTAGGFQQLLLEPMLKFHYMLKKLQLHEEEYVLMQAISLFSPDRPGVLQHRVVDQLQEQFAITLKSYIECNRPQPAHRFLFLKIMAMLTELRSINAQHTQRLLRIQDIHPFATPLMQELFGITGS
Sequence of Cytochrome P450 2C19 (Homo sapiens) (P33261 whole entry, looked up): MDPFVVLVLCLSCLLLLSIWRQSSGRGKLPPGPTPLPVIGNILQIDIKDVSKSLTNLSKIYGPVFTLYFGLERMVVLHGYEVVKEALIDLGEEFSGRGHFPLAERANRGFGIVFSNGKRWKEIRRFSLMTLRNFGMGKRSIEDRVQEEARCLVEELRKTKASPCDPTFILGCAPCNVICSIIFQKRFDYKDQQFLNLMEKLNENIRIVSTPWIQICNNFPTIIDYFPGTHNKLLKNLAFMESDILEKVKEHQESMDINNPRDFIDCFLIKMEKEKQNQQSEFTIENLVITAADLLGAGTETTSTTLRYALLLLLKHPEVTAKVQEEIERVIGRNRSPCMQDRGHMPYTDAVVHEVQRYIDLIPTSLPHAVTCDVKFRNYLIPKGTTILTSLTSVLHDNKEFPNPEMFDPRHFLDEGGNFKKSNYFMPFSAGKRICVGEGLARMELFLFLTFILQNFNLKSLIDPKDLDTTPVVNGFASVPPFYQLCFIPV

`C#CC1(O)CCCCC1`: the Potency result in test [1], in [2], in test [3], in test [4], in test [5] and in test [6] was “inactive” each time. In addition, the Potency result in [7], in [8], in [9], in test [10], in [11] and in test [12] was “inactive” throughout. Further, the Potency result in test [13] and in [14] was “inactive” throughout.

`O=S(=O)(O)F`: the Potency result in [1], in test [2], in test [3], in test [15], in test [6] and in test [7] was “inactive” throughout. The Potency entry in test [8], in test [9], in [10], in [12], in test [13] and in test [14] was “inactive” throughout. In test [5], the Potency was 53.8 µM (active).

As for `BrCCCBr`, the Potency result in test [1], in [2], in [3], in test [4], in test [5] and in test [6] was “inactive” in each case. The Potency result in [7], in test [8], in test [9], in test [10], in test [11] and in [12] was “inactive” throughout. Besides, the Potency entry in [14] was “inactive”.

On to `O=C(NC(=O)c1ccccc1Cl)Nc1ccc(OC(F)(F)F)cc1`, for which the Potency entry in [1], in test [2], in [3], in test [15], in [7] and in test [8] was “inactive” in each case. For the same compound, the Potency entry in test [9], in test [10], in test [11], in test [12], in test [14] and in [16] was “inactive” throughout.

In the case of `O=[N+]([O-])C(Br)Br`, the Potency entry in [1], in test [2], in test [3], in test [5], in test [6] and in [7] was “inactive” each time. In addition, the Potency result in test [8], in [9], in test [10], in test [11], in [12] and in [13] was “inactive” in each case. The Potency result in test [14] is “inactive”.

On to `CC(O)C(=O)[O][Hg][c]1ccccc1` (stereo unspecified), for which the Potency in test [1] is 1.93 µM (active); in [3], 1.09 µM (active); in test [8], 79.6 µM (active); in test [10], 0.448 µM (active); in test [11] it was 6.33 µM (active); in [12], 1.78 µM (active). The Potency was 17.8 µM (active) in test [13] and 17.4 µM (active) in [14]. Also, the Potency entry in test [2], in test [15], in test [5], in test [7] and in test [9] was “inactive” in each case.

For the compound `OCC(Br)CBr` (stereo unspecified), the Potency entry in test [1], in test [2], in [3], in test [4], in test [5] and in test [6] was “inactive” in each case. Moreover, the Potency entry in test [7], in [8], in test [9], in [11], in test [12] and in test [14] was “inactive” in each case. In addition, the Potency entry in [16] is “inactive”.

Values taken from PubChem BioAssay (Tox21).
